# From PubChem BioAssay (Tox21)
# Results filed as inconclusive are left out. Unmarked numbers belong to inactive results. The call rests on the fitted dose curve; in most records, active means well fitted cell-killing curve with a large enough effect in the repeat runs; inconclusive means weak or mixed curves; inactive means flat fitted curve, though single readings scatter.
# Experiment: qHTS RealTime-Glo MT Cell Viability Assay in HepG2 cells - 8 hour (AID 1224873); further: nearly all actives have a fitted effect of over 55% in size
# Details: RealTime-Glo luminescence; series mostly up to 76.8 µM; viability change, negative = cytotoxic: at the top concentration
# How it was run: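 HepG2 cells mixed with RealTime-Glo MT reagents (NanoLuc plus cell-permeant prosubstrate) were seeded at 600 cells/well, incubated 5 h at 37 C/5% CO2, then pinned with compounds in DMSO; nonlytic luminescence tracked viability during 40 h treatment.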
# On the % scale 0 is the no-effect control and ±100 the full control effect.
row,Compound,"viability change, negative = cytotoxic"
1,Cc1cc(OI)c(C(C)C)cc1-c1cc(C(C)C)c(OI)cc1C,-5.83% [at 35.3 µM]
2,C[N+](C)(C)CCOC(N)=O,1.09% [at 35.3 µM]
3,CC(C)(O)c1ccccc1CC[C@@H](SCC1(CC(=O)O)CC1)c1cccc(/C=C/c2ccc3ccc(Cl)cc3n2)c1,3.31% [at 35.3 µM]
4,CCCCC(CC)CNCC(CC)CCCC (stereo not given),1.21%
5,COCCOC,-15.7%
6,CC(=O)Nc1ccccc1C,-0.0037%
7,C/C=C(\C)C(=O)OCCC(C)CCC=C(C)C (stereo not given),3.01%
8,CCCCCCCC/C=C\CCCCCCCC(=O)OC(CO)CO,-0.333%
9,CCn1nc(C)c2c1C(=O)NCC(c1ccc(O)cc1)=N2,-0.144%
10,Cc1ccnc2ccccc12,2.19%
11,CCn1cc(C(=O)O)c(=O)c2cc(F)c(N3CCNCC3)nc21,5.75% [at 35.3 µM]
12,Brc1cc(-c2ccc(Br)c(Br)c2Br)cc(Br)c1Br,-1.39% [at 35.3 µM]
13,CCC1(C)CC(=O)NC1=O (stereo not given),-1.88% [at 35.3 µM]
14,O=S(=O)(c1ccccc1)c1ccc(Cl)cc1,-1.01%
15,O=C(O)c1c(O)c(-c2ccccc2)nc2ccccc12,-0.737% [at 35.3 µM]
16,CC(C)(C)C(=O)O,-0.476%
17,CCOC(=O)OCC,3.58%
18,CN1Cc2cc(C(=O)N3CCC(C4CCNCC4)CC3)ccc2N[C@@H](CC(=O)O)C1=O,0.469% [at 35.3 µM]
19,OC(CCCN1CCCCC1)(c1ccccc1)c1ccccc1,-2.42% [at 35.3 µM]
20,CCN(CC)CCNC(=O)c1ccc(NC(C)=O)cc1,1.27% [at 35.3 µM]
21,CC(C)CCCCCOC(=O)CCCCC(=O)OCCCCCC(C)C,0.346%
22,O=C(CS)OCCOC(=O)CS,1.5%
23,CCCCCCCCCOC(C)=O,0.227%
24,O=C(O)Cc1ccc(-c2ccccc2)cc1,3.54% [at 35.3 µM]
25,CC(=O)Nc1ccc(N)cc1,0.227%
